In the library only some 19% were active in any assay of this set; here they are far more common.
TDP1 cell CPT: qHTS for Inhibitors of human tyrosyl-DNA phosphodiesterase 1 (TDP1): qHTS in cells in presence of CPT; Potency, µM (top dose mostly 46.2 µM), for the others: top-dose activity change, negative = growth inhibition, most hits filed as inhibitors; AID 686979, 2013; hit rate 12% among 420,000; chicken DT40 Tdp1-/-;hTDP1 cells + 20 nM CPT, ATP luminescence, 48 h; further: potency means the concentration at half of the fitted maximal effect; nearly all actives have a fitted effect of over 55% in size
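Chicken DT40 Tdp1-/- cells complemented with human TDP1, 400 cells/well, exposed to compounds plus 20 nM camptothecin for at least 48 h at 37 C; viability read as ATP content by CellTiter-Glo luminescence.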
IL-1B inflam inh: qHTS for Inhibitors of Inflammasome Signaling: IL-1-beta AlphaLISA Primary Screen; THP-1 LPS/ATP IL-1B secretion, AlphaLISA, 16 h; active compounds read low; activity change, % at 57.5 µM; hit rate 4.7% among 360,000; AID 743279, 2014; in the data active means activity change below about -50%; inconclusive means mostly about -30% to -49%
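Secreted IL-1B measured by AlphaLISA bead assay after 16 h compound exposure of THP-1 cells; compounds (final up to 57.5 uM) added 1 h before LPS (250 ng/mL) and ATP (1.25 mM) stimulation; lower signal means less secretion.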
TDP1 cell noCPT: qHTS for Inhibitors of human tyrosyl-DNA phosphodiesterase 1 (TDP1): qHTS in cells in absence of CPT; DT40 Tdp1-/- hTDP1 cells, no CPT, ATP luminescence, 48 h; Potency, µM (top dose mostly 46.2 µM), inactives show at the highest dose activity change, negative = growth inhibition, actives largely listed as inhibitors; hit rate 15% among 420,000; further: potency means the concentration at half of the fitted maximal effect; nearly all actives have a fitted effect of over 55% in size
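Cells were dispensed at 400 per well, compounds added by pin tool, plates incubated ≥48 hr at 37 °C, then CellTiter-Glo added for 30 min at room temperature before luminescence reading. Line: DT40 Tdp1-/- complemented with hTDP1; camptothecin omitted.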
HT1080 IDH1KD tx: qHTS for induction of synthetic lethality in tumor cells producing 2HG: qHTS for the HT-1080-IDH1KD cell line | HT-1080 IDH1 knockdown viability, ATP luminescence, 48 h | Potency, µM (series often up to 46.1 µM), inactives show top-dose activity, negative = toxicity, hits mostly cytotoxic | hit rate 2% among 360,000 | AID 686971, 2013;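 further: potency means the concentration at half of the fitted maximal effect; 0% = DMSO wells and -100% = cell-free medium wells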
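After a 2 h attachment period, IDH1KD HT-1080 cells took pin-transferred compound for 48 h at 37 °C; ATP-based luminescence after 10 min room-temperature reagent incubation reported viability.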
HT1080NT lethal: qHTS for induction of synthetic lethality in tumor cells producing 2HG: qHTS for the HT-1080-NT fibrosarcoma cell line; HT-1080-NT fibrosarcoma viability, CellTiter-Glo ATP luminescence, 48 h; Potency, µM (series often up to 46.1 µM), for inactives: at the highest dose activity, negative = less viability, hits mostly cytotoxic; hit rate 1.6% among 360,000;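 further: NT is the 2HG producing partner of a matched IDH1 knockdown line; potency means the concentration at half of the fitted maximal effect; 0% = DMSO-treated cells and -100% = media-only wells without cells; nearly all actives have a fitted effect of over 55% in size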
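HT-1080-NT fibrosarcoma cells (2HG-overproducing), 750 cells/well in RPMI with 5% FBS, dosed after 2 h and incubated 48 h at 37C. CellTiter-Glo luminescence normalized to DMSO and no-cell wells; concentration-response curves fitted and classed.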
The depositor's hits bear a star; ? = inconclusive; nt = no result shown; [ ] = dose if it differs, or a comment. Unless noted, the call rests on the fitted dose curve; in most records, active means well fitted curve in the direction sought with a large enough effect; inconclusive means small, poorly fitted or top-dose-only effect, or another doubt; inactive means no such curve, though single readings can be large; an effect the other way counts as inactive or inconclusive. Unless noted, on the % scale 0 is the no-effect control and ±100 the full control effect.

SMILES	TDP1 cell CPT	IL-1B inflam inh	TDP1 cell noCPT	HT1080 IDH1KD tx	HT1080NT lethal
COc1ccc(-c2cc(C)cc3c2OC(CNC(=O)c2cc(C(C)C)on2)C3)nn1 (configuration not stated)	0%[9.04 µM]	nt	-21%	nt	nt
Cc1csc(NC(=O)CSc2nnc(CCNC(=O)c3cccs3)n2C)n1	-6%	79	-5%	3%	15%
CCCc1nc(SC2CCCC2)c2c(=O)n(C)c(=O)n(C)c2n1	23µM*	33	23µM*	0%	3%
CCOC(=O)[C@]12CCC=C1N(CCC1=CCCCC1)C(=O)[C@H](CC(=O)N1CCC(c3ccccc3)CC1)C2	?	-3	18µM*	?	?
CCCCC[C@H](C)N1C[C@H](COCc2ccccc2)Oc2cc(N3CC[C@H](O)C3)ccc2S1(=O)=O	?	-20	?	?	?
COc1ccc(CCC(=O)Nc2ccc(N3CCOCC3)c(S(=O)(=O)Nc3ccc(OC)cc3)c2)cc1	?	0	?	-7%	-15%
COc1cc(/C=N/N(C)S(=O)(=O)c2ccc(C)cc2)cc([N+](=O)[O-])c1O	4%	13	-14%	1%	19%
O=C(OCc1cc(=O)n2nc(-c3cccs3)sc2n1)c1cccc(F)c1	-16%	nt	-24%	nt	nt
COc1cccc(NC(=O)c2ccccc2Oc2ccccc2)c1	-7%	-24	-8%	10%	11%
O=C1CC(SC(=Nc2ccccc2)Nc2ccccc2)C(=O)N1c1ccc(Cl)cc1 (configuration not stated)	?	15	?	-12%	-13%
O=C(NCc1cccc(F)c1)c1ccc2nc(CCc3ccccc3)oc2c1	21µM*	nt	?	nt	nt
Cc1cccc(NCC(=O)c2c(N)n(C)c(=O)n(C)c2=O)c1C	-19%	26	?	-8%	-1%
Cc1ccc(CN2CCN(C(=O)CC(C)C)CC2)cc1	1%	9	-5%	-3%	-2%
NC(=O)c1cc(S(=O)(=O)Nc2cccc(Cl)c2)cs1	-12%	29	-20%	5%	18%
CCOC(=O)CCC(=O)Nc1ccc(S(=O)(=O)N2CCC(C)CC2)cc1	4%	5	-12%	3%	11%
COc1cc(C(=O)N(C(C)C)C2CCCCC2)cc(OC)c1OC	12µM*	21	10µM*	2%	2%
Cc1ccccc1-c1nc(CN2CCC(C(=O)O)CC2)c(C)o1	6%	-7	-7%	3%	3%
O=C(COC(=O)c1ccc2ncsc2c1)NC(=O)C1CCCCC1	5%	nt	-13%	nt	nt
CCCCNC(=O)c1onc(CSc2ccccn2)c1C(=O)NCCCC	?	?	?	2%	-4%
COc1ccc(Cl)cc1NC(=S)NCCC(c1ccccc1)c1ccccc1	23µM*	5	23µM*	1%	3%
Cn1cc(S(=O)(=O)N2CCCCC2)cc1C(=O)NCc1ccc(Cl)cc1	18µM*	nt	?	nt	nt
O=S(=O)(Nc1ccccc1N1CCOCC1)c1ccccc1C(F)(F)F	?	40	18µM*	0%	4%
COc1ccc(CN(C)C(=O)c2ccc(Oc3ccccc3)cc2)cc1F	-27%	-74*	?	-6%	-20%
COc1ccc(N2CC(C(=O)NCCc3ccc(Cl)cc3)CC2=O)cc1 (configuration not stated)	-12%	0	-21%	0%	-2%
COCCn1c(=O)[nH]c2cc(C(=O)N3CCN(c4ccccc4)CC3)ccc2c1=O	-29%	4	?	1%	1%
SMILES	TDP1 cell CPT	IL-1B inflam inh	TDP1 cell noCPT	HT1080 IDH1KD tx	HT1080NT lethal
O=c1c2c(n3cnnc3n1C1CCCCC1)-c1ccccc1CC21CCCCC1	21µM*	16	26µM*	26%	-1%
Cn1c(=O)oc2cc(S(=O)(=O)NCc3ccc(C(=O)O)cc3)ccc21	-4%	28	0%	-4%	0%
CCOC(=O)N1CCC(NC(=O)c2cnn(-c3ccc(F)cc3F)c2C2CCN(C(=O)OC(C)(C)C)CC2)CC1	5%	nt	-20%	nt	nt
Cc1ccc(-c2csc(N3CCN(CCCn4c(-c5ccncc5)nc5ccccc54)CC3)n2)cc1	5.8µM*	3	3.7µM*	?	?
CCSc1nc2n(n1)C(c1ccc(CC)cc1)C(C(=O)Nc1ccccc1OC)=C(C)N2 (configuration not stated)	16µM*	nt	23µM*	nt	nt
Cc1cccc2c(C(=O)N3CCN(c4ccccn4)CC3)cc(-c3cccc(Br)c3)nc12	?	-12	-24%	?	-4%
COc1cc2[nH]c(=O)n(CCCCCC(=O)N3CC=C(c4ccccc4)CC3)c(=O)c2cc1OC	26µM*	-73*	16µM*	-1%	-7%
COc1ccc(C(=O)/C=C/C(=O)N(Cc2ccccc2OC)C(C(=O)NC2CCCCC2)c2ccncc2)c(O)c1 (configuration not stated)	?	-78*	21µM*	?	?
CCCn1nnc(NC(=O)c2ccccc2Cl)n1	0%	0	-9%	-1%	-2%
COc1ccccc1NS(=O)(=O)c1cc(NC(=O)c2cccs2)ccc1N1CCCCC1	16µM*	7	15µM*	1%	15%
COC(=O)CC1(C(=O)OC)Oc2ccc(Br)cc2C(=O)N1c1cc(Cl)c(Cl)cc1Cl (configuration not stated)	8.2µM*	-23	5.8µM*	-28%	?
Cc1cc(NC(=O)CSc2nc(C(C)C)nc3ccccc23)no1	?	-18	?	16µM*	?
O=[N+]([O-])c1ccc(Oc2ccc(-c3cnc4ccccc4n3)cc2[N+](=O)[O-])cc1	10µM*	7	15µM*	19%	3%
CN(CC(=O)Nc1ccc(Cl)c(C(F)(F)F)c1)C(=O)C1CC(=O)N(Cc2ccco2)C1 (configuration not stated)	13µM*	-21	23µM*	-8%	-15%
Cc1c(NC(=O)CSCc2ccc(Br)cc2)c(=O)n(-c2ccccc2)n1C	-21%	-2	11%	-2%	9%
Cc1ccccc1Oc1ccc2c(c1)[C@@H]1C[C@H](N(C)C(=O)Nc3cc(Cl)cc(Cl)c3)[C@H]([C@H](C)O)C(=O)N1CC2	?	?	18µM*	-15%	-11%
Cc1cc(C)cc(CN2CCC(Oc3ccc(C(=O)N4CCCC4)cc3)CC2)c1	21µM*	?	23µM*	?	?
N#C/C(=C\c1ccc(-c2ccccc2C(=O)O)o1)c1nc2ccccc2[nH]1	?	?	15µM*	12%	22%
CCCN1Cc2cccc(C(=O)NC(CC(=O)OCC)c3ccc(C)cc3)c2C1=O (configuration not stated)	2%	14	-28%	14%	14%
COc1ccccc1N1C(N)=NC(N)=NC1(C)C	-10%	24	?	-7%	1%
O=C(NNC(=O)c1cc(Cl)ccc1O)c1cccs1	?	29	18µM*	?	-28%

Assay outcomes as filed in PubChem BioAssay.
